# Luciferase inh – blocks purified firefly luciferase enzyme activity. Potency, µM (highest dose often 115 µM), hits mostly inhibitors. P08659. actives 2.5% (n = 76,000). AID 1347043. purified P. pyralis luciferase, luminescence, biochemical; also: nearly all actives have a fitted effect of over 65% in size
#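 Luminescence read by CCD imaging after purified firefly luciferase (10nM final) was added to substrate buffer holding 10uM D-luciferin and 10uM ATP, pH 7.5, pre-dosed with compound.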
# 3T3 cytotox – cytotoxic compounds in NIH 3T3 cells; NIH 3T3 viability, CellTiter-Glo ATP luminescence, 48-72 h; Potency, µM (series often up to 96.7 µM), inactives show at the top dose activity change, negative = cytotoxicity, actives largely listed as inhibitors; actives 4.3% (n = 94,000); AID 1345082; also: nearly all actives have a fitted effect of over 55% in size
#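 First NIH 3T3 cells are plated at 400 cells/well; next compound is pinned in; then plates incubate 48 or 72 hr at 37 °C; finally CellTiter-Glo is added and luminescence read after 10 min.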
# hNpr1 antagonist – blocks ANP-stimulated signaling of human Npr1 receptor; HEK293 hNpr1 GloSensor cGMP, ANP-stimulated luminescence; actives 1.6% (n = 76,000); Potency, µM (titrated, usually from 46.3 µM), without a hit: top-dose activity change, negative = inhibition, usual class: inhibitors; calls by dose curve; also: nearly all actives have a fitted effect of over 60% in size
#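 Compound pre-incubated 30 min at room temperature on GloSensor-loaded HEK293 cells stably carrying hNpr1 and the pGS-40F cGMP biosensor. Stimulation uses hNppA at 0.1 nM final; luminescence is taken at baseline and 20 min post-agonist.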
# HEK293 tox – HEK 293 cell cytotoxicity; HEK 293 viability, ATP luminescence (CellTiter-Glo), 48-72 h; actives 6.6% (n = 94,000); Potency, µM (top dose mostly 115 µM), for inactives: at the highest dose activity change, negative = cytotoxicity, most hits filed as inhibitors; AID 1345083; also: nearly all actives have a fitted effect of over 60% in size
#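 ATP-coupled CellTiter-Glo luminescence served as viability read-out, recorded 10 min after reagent addition at room temperature. HEK 293 cells, 250 cells/well, had been incubated with pintool-transferred compound for 48 or 72 hr at 37 degree Celsius.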
# GPT2 inh – GPT2 alanine aminotransferase inhibition | Q8TD30 | Recombinant GPT2, coupled pyruvate oxidase/HRP Amplex Red fluorescence | Potency, µM (top dose mostly 57.7 µM), inactives show top-dose activity change, negative = inhibition, hits mostly inhibitors | actives 0.25% (n = 100,000) | AID 1671188; also: nearly all actives have a fitted effect of over 60% in size
#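 Fluorescence read-out: pyruvate from GPT2 turnover coupled to pyruvate oxidase, HRP and Amplex Red (0.2mM ThPP, 0.2U/mL PO and HRP, 50uM Amplex final). Substrates 250uM a-KG, 2mM L-alanine; enzyme 10ng/uL; 30 min RT.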
# Numbers without * were called inactive; i = inactive; ? = inconclusive; · = not tested or not shown; [ ] = another dose, or the depositor's remark. Rows were chosen to be rich in hits. Some 10% of all compounds tested hit in one or more screens of this group. Unless noted, calls follow the shape of the dose curve; as a rule, active = well fitted curve in the direction sought with a large enough effect; inconclusive = small, poorly fitted or top-dose-only effect, or another doubt; inactive = no such curve, though single readings can be large; an effect the other way counts as inactive or inconclusive. % is scaled to controls: 0 for no effect and ±100 for the full control effect; potency is read from the fitted curve at half-maximal effect.
SMILES,Luciferase inh,3T3 cytotox,hNpr1 antagonist,HEK293 tox,GPT2 inh
Cn1ccc2c(C(=O)NCc3cccnc3)nc(-c3ccccc3C(F)(F)F)cc21,i,45µM*,-3%[70.6 µM],71µM*,-3%[88.5 µM]
Cn1cc(CN2C[C@@H](F)[C@@H](OCc3nc4ncccc4[nH]3)C2)c2ccccc21,i,?,-4%[70.6 µM],89µM*,i
Cc1ccc(C2Cn3cnc(C(=O)N4CCC(C(=O)NCc5cccs5)CC4)c3CO2)cc1 (stereo not given),?,2%,0%,1%,i
COc1cc(-c2onc(C)c2C(=O)NCCCSC)cc(OC)c1OC,i,5%,-27%,i,4%
Cn1nc(C2CCCN2)c2c(C(=O)NC3CC3)cc(C3CC3)nc21 (stereo not given),·,i,·,i,2%
COCCCNC(=O)c1ccc2nnc(Cc3ccco3)n2c1,·,2%[138 µM],·,i,4%[88.5 µM]
COc1cc(-c2cc3c(nc2-c2ccccc2)nc(C(=O)NCCN(C)C)n3C)ccn1,i,?,-6%[70.6 µM],?,-24%[88.5 µM]
CC1(COc2ccc3[nH]ccc3c2)COc2ccc(C(=O)NCc3ccco3)cc2N1 (stereo not given),i,?,-15%[70.6 µM],100µM*,-2%[88.5 µM]
O=C(Cc1ccccn1)N1CCCC(C(=O)N2CCC(N3CCOC3=O)CC2)C1 (stereo not given),·,2%,·,-23%,i
CCCCNC(=O)N1CC(C(=O)NC(C)c2ccccc2)CC(c2ccc(OC)c(OC)c2)C1 (stereo not given),i,?,-2%,?,i
Cc1ncsc1CN1CCCCC1c1nc(CCOCC2CC2)no1 (stereo not given),i,-36%,?,?,i
CC1=C[C@@H](CNS(=O)(=O)c2ccc(C#N)cc2)[C@H](C(C)C)C[C@H]1Cc1nnc(-c2ccncc2)o1,i,?,-19%,?,-6%
COc1ccc(CN[C@H]2[C@H](O)[C@H](O)C[C@@H]2c2ccc(C(F)(F)F)cc2)cc1,i,28µM*,-15%[70.6 µM],45µM*,i
Cc1noc(C)c1-c1cc2c(cc(C)n2CCN(C)C)c(Nc2ccn(C)n2)n1,i,?,-2%[70.6 µM],89µM*,-6%[88.5 µM]
CCn1cc(S(=O)(=O)N2CCC3(CC2)CC(N2CCOCC2)CCO3)cn1 (stereo not given),i,-17%,13%,?,-3%
Fc1ccc2c(c1)nc1n2[C@@H](CNC2CCCCC2)COC1,i,28µM*,-18%[70.6 µM],?,-12%[88.5 µM]
CC(C)N1CC(C(=O)NCc2cccs2)NC1=O (stereo not given),·,-30%[138 µM],·,-13%[172 µM],i
COc1ccccc1-c1nc(C(=O)NCc2ccc(F)cc2)n2ccncc12,·,?,·,?,1%
OCC1(CCCc2ccccc2)CCN(Cc2ccc(-n3cccn3)cc2)CC1,i,40µM*,?,?,2%
COc1ccc(-c2cc(N3CCCN(C(=O)c4ccc(C)c(C)c4)CC3)n[nH]2)cc1,i,?,0%,45µM*,?
Cc1ccccc1C(=O)N1CCN(c2ccc3nnc(C)n3n2)CC1,·,-29%[138 µM],·,-6%[172 µM],·
Cc1nc(C)c(C(=O)N2CC[C@@H]3CN(Cc4ccccc4)[C@@H]3C2)s1,·,-15%,·,0%,-2%
COc1ccc(-c2cc3nc4c(c(=O)n3[nH]2)CCN(C(=O)COc2ccccc2C)C4)cc1,14µM*,-19%,-10%,-24%,-5%
Nc1nccc(N2CCCC(Cc3ccccc3F)(C(=O)O)C2)n1 (stereo not given),i,i,6%,3%,-17%[11.5 µM]
Cc1ccc(CN2CCc3nc(C(C)C)nc(-c4ccc(O)cc4)c3C2)cc1,i,?,1%,?,?
SMILES,Luciferase inh,3T3 cytotox,hNpr1 antagonist,HEK293 tox,GPT2 inh
Cc1c(-c2ccccc2)[nH]c2c(CNC(=O)c3ccc(=O)n(C)n3)cc(Cl)cc12,?,?,11µM*,28µM*,-33%
COc1ccc(NC(=O)O[C@@H]2CO[C@H]3[C@@H]2OC[C@@H]3NCc2ccc(-c3ccccc3)cc2)cc1,?,?,5.6µM*,35µM*,-15%
O=C(NCc1cccc(F)c1)C1CCN(C(=O)c2ncn3c2COC(c2ccccc2)C3)CC1 (stereo not given),5µM*,-18%,-5%,?,i
Cn1nc(C(=O)NCc2cccnc2)c2c1CN(C(=O)C1CCCCC1)C2,·,-7%,·,4%,-23%
c1ccc(-c2nc3ccncc3[nH]2)cc1,?,?,-13%[70.6 µM],?,3%[88.5 µM]
Cc1nc(-c2ccccc2)n(CC(=O)Nc2ccc(F)cc2)c(=O)c1CCO,i,?,-11%,?,-4%
Cc1ccsc1C(=O)C1CCCN(Cc2cc(F)ccc2-n2cccn2)C1 (stereo not given),i,?,-2%,40µM*,-17%
CC(C)Cc1cc(CNC(=O)Nc2nnc(C(C)(C)C)s2)on1,i,?,-22%,45µM*,i
C[S+](=O)([O-])CCn1ncc2cc(OCC3CCN(CCC(F)(F)F)CC3)ccc21,?,-4%[138 µM],0%[70.6 µM],?,1%[88.5 µM]
O=C(Cc1cccc(Cl)c1)N1CCCC1C(=O)N1CCCC1c1nc2ccncc2[nH]1 (stereo not given),·,0%,·,i,5%
COc1ccc(-c2ccc3ncc(Nc4ccccc4C)n3n2)cn1,i,89µM*,-1%[70.6 µM],?,i
CC(C)(C)c1nnc2ccc(C(=O)NCCc3ccccc3F)cn12,·,-12%[138 µM],·,-2%[172 µM],-2%[88.5 µM]
Cc1cn2nc(C(=O)N3CCC(C)CC3)cc2c(N(C)Cc2ccccc2)n1,i,35µM*,17%,?,0%
O=C(C1CCCCN1Cc1ccc(-c2ccsc2)cc1)N1CCC(Cc2ccccc2)CC1 (stereo not given),·,35µM*,·,?,i
C[C@H]1[C@@H]2[C@@H](O)C([C@H](C)C(=O)NCc3ccc(F)cc3)CC[C@@]2(C)CC[C@@H]1NC(=O)c1ccccc1 (stereo not given in full),i,?,-2%,40µM*,0%
CCCn1cc(-c2ccnc(NCc3c(F)ccc(C)c3F)n2)c(C)n1,i,?,1%,50µM*,-1%
COc1ccc(-c2noc(CC3CCN(C(=O)Cc4ccsc4)CC3)n2)cc1,i,?,?,45µM*,i
Cc1cn2nc(C(=O)NC3CCc4ccccc43)cc2c(N2CCCC2)n1 (stereo not given),i,?,-1%,?,5%
COc1ccc(Nc2ccnc(N3CCCC(C(=O)N4CCN(C(C)=O)CC4)C3)n2)cc1 (stereo not given),·,?,·,-14%,i
